Assay outcomes as filed in PubChem BioAssay.
An excerpt weighted towards active compounds, which were near 2.7% of everything screened.
PREPL inh: human PREPL enzyme inhibition; 320,000 tested, 0.68% active; inhibition, % at 5.96 µM; Q4J6C6; recombinant PREPL, fluorescence polarization activity-based probe
PP5 inh: PP5 (human) phosphatase inhibition; P53041; purified PP5c, OMFP substrate fluorescence; inhibition, % at 6.7 µM; 320,000 tested, 0.18% active; AID 1987;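 active = inhibition above the campaign's mean inhibition across all tested compounds plus 3 SD, cut at about 9.5% in these data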
Target sequence (P53041 whole entry, looked up): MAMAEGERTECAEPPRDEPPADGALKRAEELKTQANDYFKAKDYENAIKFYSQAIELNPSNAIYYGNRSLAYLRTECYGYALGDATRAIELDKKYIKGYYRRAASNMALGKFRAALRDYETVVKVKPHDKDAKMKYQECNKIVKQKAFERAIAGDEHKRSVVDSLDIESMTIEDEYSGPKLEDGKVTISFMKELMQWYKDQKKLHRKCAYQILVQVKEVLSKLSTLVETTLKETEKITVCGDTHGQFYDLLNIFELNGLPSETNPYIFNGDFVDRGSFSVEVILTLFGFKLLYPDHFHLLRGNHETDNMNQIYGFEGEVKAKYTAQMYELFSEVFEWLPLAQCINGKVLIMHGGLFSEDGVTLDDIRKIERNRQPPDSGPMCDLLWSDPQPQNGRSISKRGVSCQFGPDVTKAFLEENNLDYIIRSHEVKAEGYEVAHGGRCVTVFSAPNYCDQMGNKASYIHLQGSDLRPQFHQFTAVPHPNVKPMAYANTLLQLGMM
ANO1 activ: activators or potentiators of mouse TMEM16A chloride channel. Q8BHY3. HEK293 TMEM16A/YFP-H148Q/I152L, iodide quench fluorescence; active compounds read low. B-score at 10 µM. 340,000 tested, 0.3% active;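 active = fluorescence-ratio B-score plate-corrected deviation score at least 3 library SD below zero, with starting fluorescence score within 5 deviations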;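 also: channel opened by trigger with iodide after compound preincubation; score built on the fluorescence ratio of max minus min over baseline; more negative score means more quench and so TMEM16A activation or potentiation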
TMEM16A inh: inhibitors of mouse TMEM16A calcium-activated chloride channel. 310,000 tested, 1.2% active. HEK293 TMEM16A/YFP iodide influx fluorescence, ionomycin. Q8BHY3. AID 588511. normalized B-score (activity score, 25-100; higher = stronger inhibition) at 10 µM;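 active = ratio plate-corrected score three or more library SD toward inhibition, starting fluorescence score within five deviations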;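 also: score derived from kinetic fluorescence span divided by baseline fluorescence per well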
FID counter: fluorescent intercalator displacement, NS3 helicase counter-screen; DNA fluorescent intercalator displacement, fluorescence; inhibition, % at 7.9 µM; 290,000 tested, 0.17% active; AID 1845; in the data active = inhibition above about 37%;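 also: higher means more ethidium bromide displaced from hairpin DNA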
PP1 counter: PP1-alpha (human) inhibition in PP5 counter-screen; P62136; purified PP1alpha, OMFP fluorescence; inhibition, % at 6.7 µM; 320,000 tested, 0.9% active; AID 2235;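 active = inhibition above the mean inhibition of all tested compounds plus 3 SD, computed separately for each screening campaign, cut at about 15% in these data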
PREPL confirm: confirmation of human PREPL enzyme inhibitors. shares compounds with PREPL inh. recombinant PREPL, fluorescence polarization activity probe. inhibition, % at 5.96 µM. 2,000 tested, 67% active. AID 2803
Each line names hits and unclear results; the compound was inactive in the other large screens (follow-up assays come after a bar, where shown). Rule as the data show it, unless noted: active = inhibition above about 43%; inactive = the rest.

COc1ccc(S(=O)(=O)N2CCCCCC2)cc1C(=O)N(C)Cc1c(F)cccc1Cl	none (no result: TMEM16A inh, FID counter)
C[C@H](CO)N1C[C@H](C)[C@@H](CN(C)C(=O)Nc2ccc(C(F)(F)F)cc2)Oc2ccc(NC(=O)c3ccncc3)cc2C1=O	PREPL inh 51 (no result: PP5 inh, TMEM16A inh, FID counter, PP1 counter) | PREPL confirm 46
CN(C)c1ccc(C(O)P(=O)(OCc2ccccc2)c2ccc(N(C)C)cc2)cc1 (stereo not drawn)	PREPL inh 51 | PREPL confirm 53
C[C@H](CO)N1C[C@H](C)[C@@H](CN(C)S(=O)(=O)c2cccs2)Oc2c(NC(=O)Cc3ccccc3)cccc2C1=O	PREPL inh 43 (no result: PP5 inh, TMEM16A inh, FID counter, PP1 counter) | PREPL confirm inactive
Cc1ccc(NC(=O)c2ccc(Cl)c(S(=O)(=O)N3CCc4ccccc43)c2)nc1	none (no result: PREPL inh, PP5 inh, TMEM16A inh, FID counter, PP1 counter)
CC(C)(C)n1cnc2cc(NCc3ccc(Br)cc3)ccc21	PREPL inh 54, ANO1 activ -9 | PREPL confirm 63
O=C(C[n+]1ccc(C(=O)N/N=C/c2ccc(Cl)cc2Cl)cc1)c1ccccc1	PREPL inh 45 | PREPL confirm inactive
O=C(c1cccc(S(=O)(=O)NCc2ccccc2)c1)N1CCN(c2ccccc2Cl)CC1	none (no result: PREPL inh, PP5 inh, TMEM16A inh, FID counter, PP1 counter)
O=C(CN(Cc1ccc(Br)cc1)S(=O)(=O)c1ccccc1)NCC1CCCO1 (stereo not drawn)	none
CN(C)c1ccc(C(CN)c2c[nH]c3ccccc23)cc1 (stereo not drawn)	PREPL inh 61 | PREPL confirm 57
CC(C)(C)NC(=O)CSC(=Nc1cccc(F)c1)NC#N	PREPL inh 64 | PREPL confirm inactive
C[C@H]1CN([C@@H](C)CO)C(=O)c2cccc(NS(=O)(=O)c3ccc(Cl)cc3)c2O[C@@H]1CN(C)CC1CCCCC1	PREPL inh 61 (no result: PP5 inh, TMEM16A inh, FID counter, PP1 counter) | PREPL confirm 50
COc1ccc(-c2cc(-c3ccc(OC)c(OC)c3)n[nH]2)c(O)c1	PREPL inh 46 | PREPL confirm inactive
CNC(=S)N1N=C(c2ccc(Br)cc2)CC1c1ccc(N(C)C)cc1 (stereo not drawn)	PREPL inh 48 | PREPL confirm 50
CCN(CC)c1ccc(CNc2ccc3c(c2)ncn3C(C)(C)C)cc1	PREPL inh 48 | PREPL confirm inactive
COc1ccc(C2CC(c3ccccc3C)n3nc(N)nc3N2)cc1 (stereo not drawn)	PREPL inh 51 | PREPL confirm 48
CCC[C@@H](CN1CCC[C@H]1CN1C(N)=NC[C@@H]1Cc1ccccc1)N1C[C@@H]([C@H](C)CC)N(CCCC2CCCC2)C1=N	PREPL inh 54 (no result: PP5 inh, TMEM16A inh, FID counter, PP1 counter) | PREPL confirm 52
Cc1cc(CCCCCCCCc2cc(C)cc(=O)o2)oc(=O)c1	none
CCn1c(O)c(/C=N/N=C/c2ccccc2)c2ccc(C3=NNC(=O)CC3)cc21	PREPL inh 72 | PREPL confirm 65
COc1cccc(C(c2cccc(OC)c2)c2ccccc2C(=O)O)c1	none (no result: PREPL inh, PP5 inh, TMEM16A inh, FID counter, PP1 counter)
C/C(=N/NC(=O)CCc1c(C)n[nH]c1C)c1cccc([N+](=O)[O-])c1	none
CCC[C@@H](CN1CCC[C@H]1CN1C(N)=NC[C@H]1CC(C)C)N1C[C@@H](Cc2ccccc2)N(CCCC2CCCC2)C1=N	PREPL inh 49 (no result: PP5 inh, ANO1 activ, TMEM16A inh, FID counter, PP1 counter) | PREPL confirm inactive
O=CN1c2ccccc2CSc2ccccc21	none (no result: FID counter)
CC(OC(=O)c1nc(-c2ccccc2)n(-c2ccccc2)n1)C(=O)Nc1cc(Cl)cc(Cl)c1 (stereo not drawn)	none
CC1=C(C(=O)OCc2ccccc2)C(c2ccc(Cl)cc2)NC(=O)N1CCCCCC(=O)O (stereo not drawn)	none
Cc1cc(-c2csc(N)n2)c(C)n1C	PREPL inh 52 | PREPL confirm inactive
Cc1ccc(C2C(C(=O)c3ccco3)=C(O)C(=O)N2c2nnc(C)s2)cc1 (stereo not drawn)	none
CCNc1c2c3c(cccc3n(C)c1=O)C(=O)c1ccccc1-2	PREPL inh 69 (no result: ANO1 activ) | PREPL confirm 54
Oc1ccc(Cl)cc1CNCc1ccc(Cl)cc1	none (no result: FID counter)
CC12CCC(=O)N1C(C(=O)OCc1c(Cl)cccc1Cl)CS2 (stereo not drawn)	none
Cc1ccccc1Cn1c(=N)n(CC(O)c2ccco2)c2ccccc21 (stereo not drawn)	PREPL inh 45 | PREPL confirm inactive
Nc1nonc1-n1nnc(C(=O)N/N=C/c2ccccc2F)c1CN1CCc2ccccc21	none
